CYP2C9 inhib: inhibitors of human CYP2C9. CYP2C9 Supersomes, luciferin-H conversion, luminescence. inhibition, % at 5 µM. hit rate 20% among 96,000;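 active = blocking of liver enzyme CYP2C9 beyond about 50% at 5 µM, limit read from the data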
CYP2C19 inh: inhibitors of human CYP2C19. inhibition, % at 5 µM. hit rate 21% among 96,000. CYP2C19 Supersomes, luciferin-H EGE luminescence, 30 min. P33261. AID 778;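 active = CYP2C19 inhibition above a set limit at 5 µM in the primary screen, cut at about 50% in these data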
Cav32 inh: blocks human Cav3.2 T-type calcium channel. Cav3.2-expressing cells, Fluo-4 calcium fluorescence FDSS; stronger effect = lower value. hit rate 4% among 100,000. O95180. B-score at 10 µM;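 active = single-dose well whose peak fluorescence ratio is a statistical outlier from its plate by either plate-standardised score or position-corrected B-score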
Target sequence (O95180 whole entry, looked up): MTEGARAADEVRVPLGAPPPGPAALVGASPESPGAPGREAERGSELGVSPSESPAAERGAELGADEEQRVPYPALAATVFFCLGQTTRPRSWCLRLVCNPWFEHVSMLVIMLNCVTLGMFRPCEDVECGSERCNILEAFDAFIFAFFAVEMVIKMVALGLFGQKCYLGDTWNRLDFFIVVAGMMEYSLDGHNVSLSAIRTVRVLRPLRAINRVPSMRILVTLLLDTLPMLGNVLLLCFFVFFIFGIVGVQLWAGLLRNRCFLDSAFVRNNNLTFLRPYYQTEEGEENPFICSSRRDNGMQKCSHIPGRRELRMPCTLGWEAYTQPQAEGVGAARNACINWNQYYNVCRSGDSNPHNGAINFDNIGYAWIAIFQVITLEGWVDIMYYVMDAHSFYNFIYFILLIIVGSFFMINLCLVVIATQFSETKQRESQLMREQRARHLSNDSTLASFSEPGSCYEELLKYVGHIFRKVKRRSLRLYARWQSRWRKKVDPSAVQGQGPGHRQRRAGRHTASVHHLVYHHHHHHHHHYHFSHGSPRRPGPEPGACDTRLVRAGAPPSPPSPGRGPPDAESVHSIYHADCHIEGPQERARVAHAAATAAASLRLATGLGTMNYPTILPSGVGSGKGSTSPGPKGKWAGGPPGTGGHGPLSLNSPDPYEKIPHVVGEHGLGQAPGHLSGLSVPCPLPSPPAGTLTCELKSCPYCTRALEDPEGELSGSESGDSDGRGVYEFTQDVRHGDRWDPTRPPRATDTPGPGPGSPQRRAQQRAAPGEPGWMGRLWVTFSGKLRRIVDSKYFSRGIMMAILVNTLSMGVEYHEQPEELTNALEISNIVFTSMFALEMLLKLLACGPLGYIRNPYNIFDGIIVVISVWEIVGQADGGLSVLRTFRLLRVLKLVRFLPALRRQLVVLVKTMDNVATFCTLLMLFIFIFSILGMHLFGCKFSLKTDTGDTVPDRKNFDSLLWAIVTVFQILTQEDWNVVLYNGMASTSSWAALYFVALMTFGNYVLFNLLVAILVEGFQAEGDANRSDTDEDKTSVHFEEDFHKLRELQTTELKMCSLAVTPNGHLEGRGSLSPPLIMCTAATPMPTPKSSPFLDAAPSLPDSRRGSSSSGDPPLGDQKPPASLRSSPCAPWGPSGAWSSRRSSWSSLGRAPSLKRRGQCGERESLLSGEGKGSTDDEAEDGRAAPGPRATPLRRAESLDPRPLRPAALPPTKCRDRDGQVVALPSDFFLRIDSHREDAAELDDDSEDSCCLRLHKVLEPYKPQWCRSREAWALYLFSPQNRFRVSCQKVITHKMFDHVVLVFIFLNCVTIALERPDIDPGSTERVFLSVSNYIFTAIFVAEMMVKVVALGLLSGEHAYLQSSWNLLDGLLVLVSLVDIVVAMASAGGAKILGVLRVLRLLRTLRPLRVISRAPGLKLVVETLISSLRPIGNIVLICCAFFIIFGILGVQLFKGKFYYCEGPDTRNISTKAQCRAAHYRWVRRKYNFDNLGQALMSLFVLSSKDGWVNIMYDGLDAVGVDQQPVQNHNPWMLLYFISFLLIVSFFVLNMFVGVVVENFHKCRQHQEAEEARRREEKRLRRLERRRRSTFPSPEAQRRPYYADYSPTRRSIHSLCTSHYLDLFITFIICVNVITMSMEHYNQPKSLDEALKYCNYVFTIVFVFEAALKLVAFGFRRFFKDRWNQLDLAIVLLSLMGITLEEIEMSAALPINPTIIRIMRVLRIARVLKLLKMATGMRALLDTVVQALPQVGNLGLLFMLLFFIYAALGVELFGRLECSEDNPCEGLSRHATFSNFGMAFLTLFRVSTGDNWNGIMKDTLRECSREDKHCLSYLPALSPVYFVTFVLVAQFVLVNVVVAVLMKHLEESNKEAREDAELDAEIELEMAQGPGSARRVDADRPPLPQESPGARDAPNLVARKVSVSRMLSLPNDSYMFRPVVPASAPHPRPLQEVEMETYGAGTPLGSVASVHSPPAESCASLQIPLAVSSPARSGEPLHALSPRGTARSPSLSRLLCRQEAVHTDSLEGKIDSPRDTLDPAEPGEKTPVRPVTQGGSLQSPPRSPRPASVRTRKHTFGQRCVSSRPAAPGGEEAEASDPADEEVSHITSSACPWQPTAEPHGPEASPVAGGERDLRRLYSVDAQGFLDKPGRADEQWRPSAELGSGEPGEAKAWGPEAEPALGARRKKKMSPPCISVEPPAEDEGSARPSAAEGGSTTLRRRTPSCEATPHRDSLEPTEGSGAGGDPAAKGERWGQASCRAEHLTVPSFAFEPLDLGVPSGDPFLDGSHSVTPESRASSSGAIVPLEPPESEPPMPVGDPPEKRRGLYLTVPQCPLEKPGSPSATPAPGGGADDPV
CYP2C9 act: increases human cytochrome P450 2C9 activity; recombinant CYP2C9, luciferin-H conversion, luminescence; stronger effect = higher value; factor 1 = untreated enzyme, 0 = blocked; activation factor at 5 µM; hit rate 1.4% among 96,000; AID 1024;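 active = activation factor of 2 or more for CYP2C9 at a 5 µM dose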
CYP2C19 activ: cytochrome P450 2C19 (human) activation | P33261 | 96,000 tested, under 10 active | AID 1025 | recombinant CYP2C19, luciferin-H EGE luminescence; stronger effect = higher value; 0 = fully inhibited enzyme, 1 = untreated enzyme | activation factor at 5 µM;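 active = activation factor of at least 2 at 5 µM in the primary screen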
Numbers stand for hits; n = inactive; x = no result given. A selection: hits, their analogues and other compounds. The true share with any hit is near 27%.

SMILES	CYP2C9 inhib	CYP2C19 inh	Cav32 inh	CYP2C9 act	CYP2C19 activ
O=C(Nc1ccccc1-c1nc2ccccc2s1)c1cccnc1Cl	n	n	n	n	n
COc1ccc(OC)c(NC(=O)C2CCCC2)c1	n	n	n	n	n
CCOC(=O)c1cn2nc(-c3ccc(OC)cc3)cc2nc1C1CCN(C(=O)OC(C)(C)C)CC1	63.4	n	n	n	n
COc1cccc(C(=O)Nc2cccc(OCC(=O)O)c2)c1	n	70	n	n	n
COc1ccc(CCC(=O)Nc2ccc(-c3noc(-c4ccc(OC)c(OC)c4)n3)cc2)cc1	69	n	n	n	n
CN1CCN(CCN2CCn3c2nc2ccccc23)CC1	n	n	n	n	n
COc1ccc(-c2cc(CNC(=O)CN(C)Cc3ccccc3)on2)cc1	n	n	x	n	n
CS(=O)(=O)N(Cc1ccc(C(=O)NCCSCc2ccco2)cc1)c1ccccc1	84.9	55.2	n	n	n
CC(=O)NCCn1c(SCC#N)nc2ccccc2c1=O	n	n	n	n	n
CCN1CCN(C(=O)C2CCN(C(=O)c3cc4sccc4n3CC)CC2)CC1	n	n	n	n	n
O=C(C1CCCCC1)N1CCN=C1SCc1cccnc1	n	95	n	n	n
CC(C)(C)OC(=O)N1CCC(C(=O)N2CCC[C@H]2C(=O)O)CC1	n	n	n	n	n
O=S(=O)(NCCn1ccc2ccccc21)c1ccccc1	70	100	n	n	n
O=C(CSc1nccn1-c1ccc(Cl)cc1)NCc1ccc2c(c1)OCO2	98	100	x	n	n
Brc1c(CSc2nc3ccccc3o2)nc2ncccn12	n	64.3	n	n	n
Cc1onc(-c2ccccc2Cl)c1C(=O)NCc1ccc(N2CCCC2=O)cc1	67	53	n	n	n
CC1(C(=O)NC2CCCCCCC2)CC1(Cl)Cl (stereo not drawn)	n	n	n	n	n
O=S(=O)(c1cccc(C(F)(F)F)c1)N(CCCN1CCOCC1)Cc1cccs1	n	64.0	n	n	n
COCCNC(=O)c1c(CSc2ccc(Cl)cc2)noc1C(=O)NCc1ccccc1	x	x	n	x	x
COC(=O)c1ccccc1NC(=O)CSc1nnnn1C1CCCCC1	n	n	n	n	n
CCSC1=C(C#N)C(c2ccccc2Cl)CC(=O)N1 (stereo not drawn)	n	n	n	n	n
CCn1cc(SCC(=O)N2CCc3ccccc32)c2ccccc21	60.3	61.4	n	n	n
CCn1nnnc1SCC(=O)Nc1nc(-c2cccs2)cs1	x	x	n	x	x
O=C(Nc1ccc(Cl)cc1)N(C1=NCCC1)c1ccc(OC(F)F)cc1	61	n	n	n	n
CCOC(=O)c1c(CN2CCN(CCO)CC2)n(C)c2cc(Br)c(OC)cc12	79	n	n	n	n
SMILES	CYP2C9 inhib	CYP2C19 inh	Cav32 inh	CYP2C9 act	CYP2C19 activ
N#CCCn1nc(-c2ccccc2)cc1-n1c(C(F)(F)F)nc2ccccc21	95.7	87.2	-3.41	n	n
O=C(COc1ccccc1Cl)OCC(=O)N1CCN(S(=O)(=O)c2ccccc2)CC1	n	n	n	n	n
O=C(CC1Sc2ccccc2NC1=O)Nc1cccc(-c2nnc3n2CCCCC3)c1 (stereo not drawn)	x	x	n	x	x
COc1cc(NC(=O)c2cccs2)c(C(=O)OCC(=O)NCc2ccco2)cc1OC	82	n	n	n	n
Cc1nnc(N2C(=O)c3cccc4cccc(c34)C2=O)s1	n	n	n	n	n
Cc1sc(NC(=O)C2CCCCC2C(=O)O)c(C(N)=O)c1C (stereo not drawn)	n	n	-4.2	n	n
CCCCNc1oc(-c2cccs2)nc1S(=O)(=O)c1ccccc1	n	n	-3.26	n	n
CCN1C(=O)C(CC(=O)Nc2ccc(OC)cc2)N(Cc2cccnc2)C1=S (stereo not drawn)	n	65	n	n	n
CCOc1ccc2nc(NC(=O)C(NS(=O)(=O)c3cccs3)C(C)C)sc2c1 (stereo not drawn)	n	n	n	n	n
O=C(CCCOc1ccccc1)N1CCN(c2ccccn2)CC1	69	80	n	n	n
Cc1cccc(OC(C)C(=O)N(Cc2cccs2)C2CCS(=O)(=O)C2)c1C (stereo not drawn)	n	95	x	n	n
COc1ccc(-n2c(Cc3cccn3C)nnc2SCC(=O)Nc2cc(Cl)ccc2OC)cc1	n	n	-7.5	n	n
Cc1ccc(C(c2nnnn2CC2CCCO2)N2CCN(c3cccc(C)c3C)CC2)cc1 (stereo not drawn)	69.7	n	x	n	n
CCOc1ccc2[nH]c(=O)c(CN(Cc3cccs3)C(CC)c3nnnn3C(C)(C)CC)cc2c1 (stereo not drawn)	87	63	-6.2	n	n
Cn1c(SCC(=O)NCc2ccco2)nc2ccccc2c1=O	n	n	n	n	n
CCc1nnc(NC(=O)CSc2nnc(CNc3cccc(Cl)c3)n2CC)s1	n	n	n	n	n
COc1ccc(S(=O)(=O)N(C)c2ccc(C(=O)NCC3CCCO3)cc2)cc1 (stereo not drawn)	53	n	n	n	n
CCC(C)(C)C1CCC(=NNC(=O)c2ccoc2C)CC1 (stereo not drawn)	n	n	n	n	n
O=C(COc1ccccc1)NCC(c1cccs1)N1CCOCC1 (stereo not drawn)	x	x	n	x	x
COc1ccc(-n2c(C)c(C(C)=O)c3cc(O)ccc32)cc1	61	90	n	n	n
CC(=O)N1CC=CC1(C)C(=O)O (stereo not drawn)	x	x	n	x	x
COc1ccc(OC)c(NC(=S)NN2CCN(C)CC2)c1	n	n	n	n	n
Cc1ccc(OCCNC(=O)c2ccccc2N)cc1	x	x	n	x	x
O=C(CC1CCCCC1)N1CCN(c2ccccn2)CC1	62	54	n	n	n
Cc1ccc(C(=O)O/N=C/c2c(C(F)(F)F)nn(C)c2Sc2ccc(Cl)cc2)cc1	80	n	n	n	n
SMILES	CYP2C9 inhib	CYP2C19 inh	Cav32 inh	CYP2C9 act	CYP2C19 activ
CCOc1ccc(NC(=O)CS(=O)(=O)c2cn(CC)c3ccccc23)cc1	n	n	n	n	n
CCCCOc1cc(=O)[nH]c(=O)[nH]1	n	n	n	n	n
Cc1cc(OCC(=O)Nc2ccccc2F)nc(C(C)C)n1	n	n	n	n	n
O=C(/C=C/Nc1ccccc1Br)c1ccccn1	n	n	n	n	n
C=C(C)c1cccc(C(C)(C)NC(=O)N(Cc2ccccc2)Cc2ccco2)c1	72.5	n	x	n	n
O=C(Nc1scc(-c2ccccc2)c1C(=O)O)c1ccco1	n	n	n	n	n
CCCCn1c(CNC(=O)Cc2ccccc2)nc2ccccc21	n	n	n	n	n
CSc1cccc(NS(=O)(=O)c2ccc(F)cc2)c1	91	96	-7	n	n
O=C(NCCc1ccccc1)c1cc(S(=O)(=O)N2CCOCC2)ccc1F	54	n	n	n	n
COc1cc(C(N)=O)cc(Br)c1OC	n	n	n	n	n

Compound activity: PubChem BioAssay, several laboratories
